Active and inactive are the calls of the source. How the source made its calls: active means hit-call score of the fitted dose curve at least 0.9, where 1 is the maximum; inactive means score below 0.9.
Key:
Conditions in all cases: mRNA level, 48 h; actives raise or lower the signal
[1] = read-out: Early growth response protein 1 (EGR1) transcription factor, EGR1 (gene 1958); test: LTEA_HepaRG_EGR1: Life Technologies and Expression Analysis (LTEA) Assay for Early growth response protein 1 (EGR1) transcription factor using HepaRG (AID 2283490)
Summary of the method: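 Read-out is EGR1 mRNA level by qRT-PCR, normalized to three housekeeping genes and analysed for gain or loss of signal against 0.5% DMSO. Source cells: human HepaRG, treated 48 h at up to 100 uM in half-log dilutions.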

[2] = read-out: Ezrin (EZR), EZR (gene 7430); test: LTEA_HepaRG_EZR: Life Technologies and Expression Analysis (LTEA) Assay for Ezrin (EZR) using HepaRG (AID 2283491)
Summary of the method: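 EZR transcript levels came from Fluidigm qRT-PCR and were normalized to three housekeeping genes after 48 h chemical exposure of HepaRG cells. Dosing used an 8-point half-log series with a 100 uM top concentration in 0.5% DMSO, tested in duplicate; both directions were fitted versus vehicle.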

[3] = read-out: Cytochrome P450 3A7 (Homo sapiens) (UniProt P24462); test: LTEA_HepaRG_CYP3A7: Life Technologies and Expression Analysis (LTEA) Assay for CYP3A7 using HepaRG (AID 2283492)
Summary of the method: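 HepaRG cells plated 48 h, then dosed in serum-free induction medium for 48 h at 8 concentrations (top 100 uM, half-log steps, 0.5% DMSO). CYP3A7 mRNA by qRT-PCR, normalised to ACTB/GAPDH/POLR2A; bidirectional fit versus DMSO.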

CYP3A5 (gene 1577) = test: LTEA_HepaRG_CYP3A5: Life Technologies and Expression Analysis (LTEA) Assay for CYP3A5 using HepaRG (AID 2283493)
Summary of the method: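 mRNA induction or loss of CYP3A5 assessed in HepaRG after 48 h dosing, 100 uM top concentration, duplicate wells; TaqMan qRT-PCR with ACTB, GAPDH, POLR2A normalization; 0.5% DMSO as negative control.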

[4] = read-out: Fatty Acid-Binding Protein 1 (FABP1), FABP1 (gene 2168); test: LTEA_HepaRG_FABP1: Life Technologies and Expression Analysis (LTEA) Assay for Fatty Acid-Binding Protein 1 (FABP1) using HepaRG (AID 2283494)
Summary of the method: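 HepaRG, 48 h post-plating switched to serum-free induction medium, then dosed 48 h (duplicate, 8 pts, ≤100 uM, 0.5% DMSO). RNA → Fluidigm TaqMan qRT-PCR, FABP1 normed to ACTB/GAPDH/POLR2A. Bidirectional curve fit vs DMSO.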

[5] = read-out: Cytochrome P450 4A22 (Homo sapiens) (UniProt Q5TCH4); test: LTEA_HepaRG_CYP4A22: Life Technologies and Expression Analysis (LTEA) Assay for Cytochrome P450 4A22 (CYP4A22) using HepaRG (AID 2283495)
Summary of the method: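 qRT-PCR of CYP4A22 mRNA (Fluidigm TaqMan, normalized to three housekeeping genes) after 48 h chemical exposure of HepaRG cells; 8-point half-log series, top 100 uM, 0.5% DMSO vehicle. Bidirectional curve fitting vs DMSO baseline.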

[6] = read-out: Cytochrome P450 7A1 (Homo sapiens) (UniProt P22680); test: LTEA_HepaRG_CYP7A1: Life Technologies and Expression Analysis (LTEA) Assay for Cytochrome P450 7A1 (CYP7A1) using HepaRG (AID 2283496)
Summary of the method: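 Gene expression endpoint in human HepaRG liver cells treated for 48 h with test chemicals (up to 100 uM, 0.5% DMSO). Values come from bidirectional concentration-response fitting versus DMSO.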

[7] = read-out: Glutathione S-Transferase (GSTA2), GSTA2 (gene 2939); test: LTEA_HepaRG_GSTA2: Life Technologies and Expression Analysis (LTEA) Assay for Glutathione S-Transferase (GSTA2) using HepaRG (AID 2283497)
Summary of the method: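 HepaRG, 48 h dosing, 8-pt half-log CRC from 100 uM, 0.5% DMSO vehicle, n=2; RNA → Fluidigm TaqMan qRT-PCR; GSTA2 vs ACTB/GAPDH/POLR2A; gain/loss fit vs DMSO.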

[8] = read-out: Glutamate-cysteine ligase catalytic (GCLC), GCLC (gene 2729); test: LTEA_HepaRG_GCLC: Life Technologies and Expression Analysis (LTEA) Assay for Glutamate-cysteine ligase catalytic (GCLC) using HepaRG (AID 2283498)
Summary of the method: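 Read-out is GCLC transcript level by Fluidigm-based TaqMan qRT-PCR, normalized to three housekeeping genes and fitted in both directions relative to 0.5% DMSO. Human HepaRG cells received chemicals for 48 h, up to 100 uM.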

[9] = read-out: growth arrest and DNA damage 45 (GADD45G), GADD45G (gene 10912); test: LTEA_HepaRG_GADD45G: Life Technologies and Expression Analysis (LTEA) Assay for growth arrest and DNA damage 45 (GADD45G) using HepaRG (AID 2283499)
Summary of the method: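 Differentiated human HepaRG cells in serum-free induction medium were exposed for 48 h to 8 half-log concentrations up to 100 uM in 0.5% DMSO, in duplicate. GADD45G mRNA was measured by TaqMan qRT-PCR, normalised to ACTB, GAPDH and POLR2A, and fitted bidirectionally against DMSO.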

[10] = read-out: Glutamate-cysteine ligase regulatory (GCLM), GCLM (gene 2730); test: LTEA_HepaRG_GCLM: Life Technologies and Expression Analysis (LTEA) Assay for Glutamate-cysteine ligase regulatory (GCLM) using HepaRG (AID 2283500)
Summary of the method: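 Human liver HepaRG cultures receive test chemicals for 48 hours at up to 100 uM in 0.5% DMSO. GCLM expression is measured by qRT-PCR and analysed for increases or decreases against vehicle.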

[11] = read-out: Glutathione S-transferase M3 (GSTM3), GSTM3 (gene 2947); test: LTEA_HepaRG_GSTM3: Life Technologies and Expression Analysis (LTEA) Assay for Glutathione S-transferase M3 (GSTM3) using HepaRG (AID 2283501)
Summary of the method: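 Differentiated HepaRG cells in serum-free induction medium were exposed in duplicate for 48 h to 8 half-log concentrations up to 100 uM in 0.5% DMSO. GSTM3 mRNA was measured by TaqMan qRT-PCR, normalized to ACTB/GAPDH/POLR2A, and fitted bidirectionally versus DMSO.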

[12] = read-out: Heat shock 70 kDa protein 1 (HSPA1A), gene 3303; test: LTEA_HepaRG_HSPA1A: Life Technologies and Expression Analysis (LTEA) Assay for Heat shock 70 kDa protein 1 (HSPA1A) using HepaRG (AID 2283502)
Summary of the method: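 HSPA1A induction in human HepaRG liver cells is measured after 48 h of chemical treatment (100 uM maximum, 0.5% DMSO vehicle). Expression comes from qRT-PCR normalized to endogenous controls.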

[13] = read-out: Hypoxia-inducible factor 1-alpha (Homo sapiens) (UniProt Q16665); test: LTEA_HepaRG_HIF1A: Life Technologies and Expression Analysis (LTEA) Assay for Hypoxia-inducible factor 1 (HIF1A) Trancription factor using HepaRG (AID 2283503);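 further: HIF1A transcript by TaqMan qRT-PCR normalized to ACTB GAPDH and POLR2A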
Summary of the method: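 HepaRG, 48 h exposure, 8-pt half-log series from 100 uM, 0.5% DMSO vehicle, duplicates. Readout: HIF1A transcript by qRT-PCR (Fluidigm array), housekeeping-normalised. Bidirectional curve fit vs DMSO baseline.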

[14] = read-out: 3-Hydroxy-3-Methylglutaryl-CoA Synthase 2 (HMGCS2), HMGCS2 (gene 3158); test: LTEA_HepaRG_HMGCS2: Life Technologies and Expression Analysis (LTEA) Assay for 3-Hydroxy-3-Methylglutaryl-CoA Synthase 2 (HMGCS2) using HepaRG (AID 2283504)
Summary of the method: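 Differentiated human HepaRG cells were exposed in duplicate for 48 h in serum-free induction medium to eight concentrations (top 100 uM, half-log steps, 0.5% DMSO). HMGCS2 mRNA was quantified by TaqMan qRT-PCR, normalised to ACTB, GAPDH and POLR2A, then fitted bidirectionally against DMSO.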

HGF (gene 3082) = test: LTEA_HepaRG_HGF: Life Technologies and Expression Analysis (LTEA) Assay for Hepatocyte Growth Facto (HGF) using HepaRG (AID 2283505)
Summary of the method: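 Differentiated human HepaRG cells in serum-free induction medium were exposed in duplicate for 48 h to eight concentrations (top 100 uM, half-log steps, 0.5% DMSO). HGF mRNA was quantified by qRT-PCR, normalized to ACTB, GAPDH and POLR2A.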

[15] = read-out: Intercellular Adhesion Molecule 1 (ICAM1), ICAM1 (gene 3383); test: LTEA_HepaRG_ICAM1: Life Technologies and Expression Analysis (LTEA) Assay for Intercellular Adhesion Molecule 1 (ICAM1) using HepaRG (AID 2283507)
Summary of the method: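 Differentiated HepaRG cells in serum-free induction medium were exposed in duplicate for 48 h to eight half-log concentrations up to 100 uM in 0.5% DMSO. Transcript levels were measured by qRT-PCR normalized to ACTB, GAPDH and POLR2A; bidirectional fits relative to DMSO.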

[16] = read-out: Insulin-like growth factor-binding protein 1 (IGFBP1), IGFBP1 (gene 3484); test: LTEA_HepaRG_IGFBP1: Life Technologies and Expression Analysis (LTEA) Assay for Insulin-like growth factor-binding protein 1 (IGFBP1) using HepaRG (AID 2283508)
Summary of the method: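 Differentiated human HepaRG cells in serum-free induction medium were exposed in duplicate for 48 h to eight concentrations, top 100 uM with half-log dilutions, in 0.5% DMSO. Transcript levels came from qRT-PCR normalised to ACTB, GAPDH and POLR2A, fitted bidirectionally against DMSO.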

[17] = read-out: Interleukin 6 (IL6), IL6 (gene 3569); test: LTEA_HepaRG_IL6: Life Technologies and Expression Analysis (LTEA) Assay for Interleukin 6 (IL6) using HepaRG (AID 2283509)
Summary of the method: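 HepaRG, ~100,000 cells/well, 48 h pre-culture; serum-free induction medium; cmpd 8-pt half-log from 100 uM, 0.5% DMSO, duplicate, 48 h. Lysis in RLT, TaqMan qRT-PCR; gain or loss vs DMSO.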

[18] = read-out: Interleukin 6 Receptor (IL6R), IL6R (gene 3570); test: LTEA_HepaRG_IL6R: Life Technologies and Expression Analysis (LTEA) Assay for Interleukin 6 Receptor (IL6R) using HepaRG (AID 2283510)
Summary of the method: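 Concentration-response in human liver HepaRG cells: eight concentrations from 100 uM downward by half-logs, 48 h exposure, 0.5% DMSO vehicle. IL6R mRNA change measured by qRT-PCR and fitted in both directions relative to vehicle.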

Measured: outcome

Sequence of Hypoxia-inducible factor 1-alpha (Homo sapiens) (Q16665 whole entry, looked up): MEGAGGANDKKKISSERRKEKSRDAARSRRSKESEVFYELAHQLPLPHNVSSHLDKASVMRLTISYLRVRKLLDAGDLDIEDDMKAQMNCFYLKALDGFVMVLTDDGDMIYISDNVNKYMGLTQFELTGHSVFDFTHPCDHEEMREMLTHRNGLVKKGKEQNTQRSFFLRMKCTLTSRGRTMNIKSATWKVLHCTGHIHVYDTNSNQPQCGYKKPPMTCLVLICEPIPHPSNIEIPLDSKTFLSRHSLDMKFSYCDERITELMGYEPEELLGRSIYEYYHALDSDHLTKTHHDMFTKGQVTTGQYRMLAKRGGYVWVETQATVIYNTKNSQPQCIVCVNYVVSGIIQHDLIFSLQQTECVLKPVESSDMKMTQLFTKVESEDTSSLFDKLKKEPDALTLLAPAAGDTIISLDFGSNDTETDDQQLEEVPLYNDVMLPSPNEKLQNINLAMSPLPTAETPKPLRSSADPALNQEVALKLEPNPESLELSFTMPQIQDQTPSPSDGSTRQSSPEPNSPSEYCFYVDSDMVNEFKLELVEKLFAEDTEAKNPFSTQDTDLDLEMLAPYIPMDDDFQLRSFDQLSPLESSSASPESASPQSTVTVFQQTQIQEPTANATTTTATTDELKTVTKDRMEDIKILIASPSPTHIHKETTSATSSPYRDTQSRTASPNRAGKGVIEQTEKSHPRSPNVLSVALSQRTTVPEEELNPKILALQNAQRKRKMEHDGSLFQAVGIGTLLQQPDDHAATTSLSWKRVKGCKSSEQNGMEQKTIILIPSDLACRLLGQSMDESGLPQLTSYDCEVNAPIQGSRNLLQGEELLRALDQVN
Sequence of Cytochrome P450 3A7 (Homo sapiens) (P24462 whole entry, looked up): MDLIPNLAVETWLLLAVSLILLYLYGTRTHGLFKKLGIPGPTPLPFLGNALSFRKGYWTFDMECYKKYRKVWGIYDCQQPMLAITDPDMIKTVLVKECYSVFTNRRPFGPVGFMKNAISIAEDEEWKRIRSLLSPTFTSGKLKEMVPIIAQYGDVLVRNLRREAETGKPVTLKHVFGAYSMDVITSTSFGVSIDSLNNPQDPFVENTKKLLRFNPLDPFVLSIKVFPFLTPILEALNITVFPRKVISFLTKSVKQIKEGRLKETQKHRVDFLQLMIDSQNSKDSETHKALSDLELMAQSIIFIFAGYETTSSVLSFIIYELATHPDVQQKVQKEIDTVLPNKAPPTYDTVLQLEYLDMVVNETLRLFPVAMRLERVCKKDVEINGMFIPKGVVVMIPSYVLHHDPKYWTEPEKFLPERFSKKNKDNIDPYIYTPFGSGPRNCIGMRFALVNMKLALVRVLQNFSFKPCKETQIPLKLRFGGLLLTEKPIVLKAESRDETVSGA

CS(=O)(=O)OCCCCOS(C)(=O)=O
inactive: all assays above

Reference: PubChem BioAssay (EPA / NIEHS)
